# In the library only some 2% were active in any assay of this set; here they are far more common.
# Shn3 inh set2 = reduces Shn3 3'UTR luciferase signal in osteoblasts | Clone20 osteoblast Shn3 3'UTR firefly luciferase, 24 h | inhibition, % at 12.5 µM | hit rate 0.52% among 360,000;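 active = mean inhibition of at least 75% with every replicate also reaching 75%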;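 also: 0% = median of neutral control wells and 100% = pilot-screen positive control compound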
# 697 NFkB inh = inhibitors of the PMA/ionomycin-induced NF-kB reporter in 697 B cells; 697 B-cell NF-kB luciferase reporter, 16 h; inhibition, % at 4 µM; hit rate 0.33% among 330,000; in the data active = inhibition above about 35%
# Calb FLC = C. albicans growth modulation with fluconazole. C. albicans CaCi-2 (fluconazole-resistant clinical isolate) + fluconazole, Alamar Blue growth, 48 h. growth inhibition, % (concentration not given with the values). hit rate 0.57% among 300,000. AID 1979;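 active = growth inhibition above about 58% in most replicates, limit read from the data, passing the limit was not always enough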;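 also: all wells also contain fluconazole at 8 µg/ml as a sub-toxic cotreatment; 0% = median of DMSO wells and 100% = median of geldanamycin control wells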
# Jurkat NFkB inh = inhibitors of the PMA/ionomycin-induced NF-kB reporter in Jurkat cells; hit rate 0.53% among 330,000; AID 435003; inhibition, % at 4 µM; PMA/ionomycin-induced NF-kB luciferase reporter, luminescence; in the data active = inhibition above about 50%
# Beta apoptosis = blocks beta cell apoptosis | AID 435005 | protection from apoptosis, % (no concentration beside the values) | INS-1E cytokine-induced death, ATP luminescence, 48 h; percent of positive-control rescue, neutral wells zero | hit rate 0.8% among 300,000;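 active = Every replicate reaches about 75%, or at least half do and their mean reaches it too, limit read from the data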;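 also: 0% = cytokine-treated negative control wells and 100% = positive control rescue; higher means more ATP so stronger rescue from cytokine killing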
# Jurkat NFkB conf = inhibitors of the PMA/ionomycin-induced NF-kB reporter in Jurkat cells, retest. shares compounds with Jurkat NFkB inh. Jurkat NF-kB luciferase, 16 h. inhibition, % at 4 µM. hit rate 27% among 2,700;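 active = inhibition reaching about 45% at 4 µM in either replicate, limit read from the data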;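 also: plate controls were PMA/ionomycin stimulated DMSO wells for no effect and unstimulated DMSO wells for full effect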
# 697 NFkB conf = lowers PMA/ionomycin-induced NF-kB signal in 697 B cells. shares compounds with 697 NFkB inh. hit rate 35% among 2,000. inhibition, % at 4 µM. 697 B-cell NF-kB luciferase, 16 h; in the data active = inhibition mostly above about 28%, no sharp cut-off; inactive = mostly below about 22%
# * = called active by the depositor; i = inactive; / = not tested or not shown.
SMILES,Shn3 inh set2,697 NFkB inh,Calb FLC,Jurkat NFkB inh,Beta apoptosis,Jurkat NFkB conf,others
O=C(/C=C/c1ccccc1)Nc1cc(NC(=O)/C=C/c2ccccc2)cc(C(=O)O)c1,-2.8,21.3,5.4,4.6,-5.9,/,
O=C(Nc1ccc2c(c1)OCCO2)c1ccc(Cl)cc1Cl,-21.8,-272.1,-1.6,-152.0,/,-96.4,697 NFkB conf=-210.6
Cc1cc2oc3ccc(NCCCN4CCOCC4)cc3c(=O)c2cc1C,1.1,-78.2,-9.3,-93.8,-6.9,/,
Cc1ccc(N=C/C(C(=O)C(F)(F)F)=C(\O)c2ccco2)cc1Cl,-36.4,-185.5,5.6,-183.5,-10.3,-7.8,
Cn1c(N)c(C(=O)COC(=O)c2ccccc2C(=O)c2ccc(Cl)c([N+](=O)[O-])c2)c(=O)n(C)c1=O,16.2,18.8,/,-6.1,-8.8,/,
COCCCNC(=S)N1CCN(C(c2ccccc2)c2ccccc2)CC1,-15.2,-10.8,14.9,-11.7,-10.8,/,
Cc1ccccc1C=Nc1ccccc1C(N)=O,-3.5,2.0,-21.0,53.8*,2.5,11.2,
CC[n+]1c(C=C2C=C(C)OC(C)=C2)sc2ccccc21,77.4,53.3*,108.4*,87.4*,/,74.7*,697 NFkB conf=68.9*
Nc1ccccc1-c1nnc(-c2ccc(-c3ccccc3)cc2)o1,-80.2,-175.0,-0.7,-154.2,-9.2,-73.7,
CCCCCc1ccc(OCCCC[n+]2cccc(C)c2)c(CCCCC)c1,79.5,42.3*,105.7*,62.9*,111.0*,57.8*,697 NFkB conf=48.5*
O=C(Nc1ccc2c(c1)OCO2)c1ccc(Cl)cc1Cl,-80.0,-210.6,-16.7,-156.6,6.1,-65.2,
COc1ccc(OC)c(NC(=O)CSc2ncnc3c2cnn3-c2ccccc2Cl)c1,89.3*,71.1*,-1.8,50.3*,129.3*,65.3*,697 NFkB conf=49.6*
COc1cc(/C=C2\COC/C(=C\c3ccc(O)c(OC)c3)C2=O)ccc1O,/,-60.6,0.4,3.6,-12.5,/,
Cc1ccc2c(c1)Cc1nc3ccccc3nc1-2,-17.7,-262.3,-15.6,-188.5,2.0,-81.4,697 NFkB conf=-252.0
CCCC(=O)Nc1ccc(-c2nc3cc(C)ccc3o2)cc1,-28.7,-379.2,61.0,-168.5,-2.5,-96.4,697 NFkB conf=-363.2
CCOc1ccccc1CNC(=O)c1cc2occc2n1C,10.0,0.4,-14.4,12.2,/,/,
O=C(Nc1ccc2c(c1)CCC2)c1ccccc1F,-28.5,-250.6,-7.3,-176.6,11.9,-145.1,697 NFkB conf=-224.4
CCN1/C(=C/c2ccc3cc(C)ccc3[n+]2CC)Sc2cc(C)c(C)cc21,35.5,65.3*,/,93.2*,/,74.4*,697 NFkB conf=79.8*
Cc1nn(-c2ccccc2)c(C)c1/C=N/Nc1nc2ccccc2[nH]1,40.0,-187.0,-16.3,-147.9,36.3,/,
c1ccc2c(c1)CCN(c1ncnc3c1[nH]c1ccccc13)C2,89.0*,42.5*,92.4*,50.5*,7.3,59.0*,697 NFkB conf=23.6
COc1cc2ccccc2cc1C(=O)Nc1ccc(C)cn1,-77.3,-159.8,1.3,-159.1,5.6,-112.5,
C#CC(=O)N(c1ccc(OC)cc1OC)C(C(=O)NC1CCCC1)c1cccs1 (stereo unspecified),83.4,97.3*,-20.1,90.0*,64.1,66.6*,697 NFkB conf=103.6*
O=C(CCN1C(=O)c2ccccc2C1=O)Nc1ccc(-c2nc3ccccc3s2)cc1,-22.1,-294.4,-0.9,-165.5,11.3,-94.7,697 NFkB conf=-126.2
Cc1ccc(/C=C2/CCc3c([nH]c4ccccc34)C2=O)cc1,-39.5,-255.3,-11.9,-156.1,5.9,-91.5,697 NFkB conf=-180.6
COc1ccc(C2=NOC(COc3ccc4c(C)cc(=O)oc4c3)C2)c(OC)c1 (stereo unspecified),6.8,-9.8,-0.2,51.0*,5.0,35.2,
SMILES,Shn3 inh set2,697 NFkB inh,Calb FLC,Jurkat NFkB inh,Beta apoptosis,Jurkat NFkB conf,others
O=C1c2c(O)ccc(O)c2C(=O)c2c(NCCNCCO)ccc(NCCNCCO)c21,92.6*,73.7*,/,100.1*,66.8,88.8*,697 NFkB conf=-62.9
Cc1ccc(Nc2nc(-c3ccc(F)cc3)cs2)nc1,-136.3,-186.9,-7.6,-175.0,/,-80.8,
COc1cccc(OCc2ccc(Cl)cc2)c1C#N,-30.3,-488.5,9.2,-213.8,-1.7,-212.6,697 NFkB conf=-478.6
COc1ccc(OC)c(C2C3=C(COC3=O)Nc3cc4c(cc32)OCO4)c1 (stereo unspecified),14.1,43.2*,8.9,77.5*,50.4,42.2,697 NFkB conf=39.3*
Cc1cc(C)cc(-n2c3ccc(NC(=O)Cc4cccc5ccccc45)cc3c(=O)n2C)c1,14.0,/,/,/,/,/,
O=C(Nc1ccc2c(c1)CCCN2C(=O)c1ccccc1)c1ccccc1Br,1.5,-333.3,1.6,-12.9,15.0,/,697 NFkB conf=-180.0
COc1cccc(NC(=O)COC(=O)C2CC3CCCC(C2)C3=O)c1 (stereo unspecified),2.0,8.2,/,-0.7,-2.6,/,
CC1CCN(S(=O)(=O)c2ccc3c(c2)C(=NO)c2cc(S(=O)(=O)N4CCC(C)CC4)ccc2-3)CC1,95.0*,96.7*,/,96.1*,103.9*,16.8,697 NFkB conf=92.7*
CC(C)C1COC(c2cccc3ccccc23)=N1 (stereo unspecified),-125.7,-193.4,-11.7,-158.7,4.7,-40.2,
O=C(Nc1cccc(-c2nc3ccccc3s2)c1)C1=COCCO1,-43.4,-19.0,-1.6,-12.0,4.0,/,
Nc1c2c(nc3sc4c(c13)CCCCC4)CCCCC2,-5.5,-259.7,95.2*,-177.2,26.7,-97.6,697 NFkB conf=-203.5
Cc1ccc(S(=O)(=O)N2C(=O)[C@@H]3Cc4ccccc4CN3C2=O)cc1,0.3,11.7,3.5,-8.0,/,/,
Fc1ccc(NC(=S)N2CCCN(c3ccc(C(F)(F)F)cn3)CC2)c(F)c1,89.4*,54.2*,2.9,65.8*,11.8,19.1,697 NFkB conf=8.2
CCCCCn1c(=O)[nH]c2cc(C(=O)N3CCN(Cc4ccc5c(c4)OCO5)CC3)ccc2c1=O,74.7,104.5*,-5.0,63.6*,63.9,77.2*,697 NFkB conf=84.8*
O=C(N/N=C/c1ccc([N+](=O)[O-])o1)c1cc(-c2ccc(-c3ccccc3)cc2)nc2ccccc12,27.7,i,-14.2,-177.5,24.2,-84.6,697 NFkB conf=i
C[C@H]1O[C@@H](O[C@H]2[C@@H](O)C[C@H](O[C@H]3[C@@H](O)C[C@H](O[C@H]4CC[C@@]5(C)[C@H](CC[C@@H]6[C@@H]5C[C@@H](O)[C@]5(C)[C@@H](C7=CC(=O)OC7)CC[C@]65O)C4)O[C@@H]3C)O[C@@H]2C)C[C@H](O)[C@@H]1O,-23.3,92.4*,-1.0,96.1*,5.5,96.8*,697 NFkB conf=92.7*
O=C(/C=C/c1ccc(Cl)cc1Cl)N1CCc2ccccc21,-61.6,-195.2,-11.3,-155.3,12.0,-88.2,
CCOc1ccccc1N1CCN(C(=O)c2cc3ccccc3cc2OC)CC1,7.9,-46.4,/,56.7*,/,8.1,
COc1ccccc1OCCNC(=O)CCC(=O)N1CCOCC1,-6.9,12.8,/,8.8,/,/,
c1ccc2c(c1)CCN(c1nc3cc4c(cc3s1)OCO4)C2,-66.1,-304.5,3.0,-190.3,17.1,-132.4,697 NFkB conf=-262.6
COc1cccc(N=Nc2ccc3ccccc3c2O)c1,-80.8,i,1.6,-196.8,-1.5,-112.2,697 NFkB conf=-295.1
CC(/C=N/Nc1nc2ccccc2[nH]1)=C\c1ccccc1,-10.0,-334.7,-12.1,-224.1,17.2,-91.2,697 NFkB conf=-190.6
CC(C)(C)c1ccc(C(=O)NCCc2ccccc2)cc1,-11.8,-239.9,-10.5,-184.6,-4.2,-151.9,
COc1cccc(N/C=C/C(=O)c2ccc(C)cc2)c1,-12.4,-329.0,-2.8,-153.0,-1.3,-77.9,697 NFkB conf=-176.8
Cc1cc(-c2ccc(C(C)C)c(S(=O)(=O)N3CCN(c4ccccc4)CC3)c2)on1,-32.5,-52.7,22.9,52.7*,5.9,47.1*,
COc1cccc2c1C(=O)O/C2=C/c1ccc2c(c1)OCO2,16.1,-342.3,-28.9,-63.2,11.5,/,697 NFkB conf=-446.2
